Test [1] can be described thus: Nuclear factor erythroid 2-related factor 2/antioxidant responsive element (Nrf2/ARE) small molecule agonists: qHTS cell viability counter screen in human keratinocytes (AID 1919968; active = well fitted curve in the direction sought with a large enough effect in the repeat runs; an effect the other way counts as inactive or inconclusive; also: nearly all actives have a fitted effect of over 55% in size; also: potency is read from the fitted curve at half-maximal effect). In a few lines: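 Seed 1,500 KeratinoSens cells per well, then incubate 5 h at 37 C/5% CO2. Add compounds in DMSO and incubate 23 h. Add CellTiter-Fluor, wait 1 h and read fluorescence.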

Test [2] can be described thus: Nuclear factor erythroid 2-related factor 2/antioxidant responsive element (Nrf2/ARE) small molecule agonists: luciferase reporter gene qHTS assay in human keratinocytes (AID 1919969). Also: nearly all actives have a fitted effect of over 35% in size.
The target in test [3] is Gonadotropin-releasing hormone receptor (Homo sapiens) (UniProt P30968). Put plainly: Human gonadotropin-releasing hormone receptor (GnRHR) small molecule agonists, calcium flux assay in GnRHR-HEK293 cells (AID 1920063). Also: nearly all actives have a fitted effect of over 35% in size. In a few lines:
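Cells: HEK293 stably expressing human GnRHR. Steps: overnight (18 h) culture, 1 h calcium dye loading at 37 C, compound addition, kinetic fluorescence read at 480/540 nm. Each compound tested at 15 concentrations in triplicate.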

The target of test [4] is KiSS-1 receptor (Homo sapiens) (UniProt Q969F8). Put plainly: Human kisspeptin (KISS1R) small molecule agonists, calcium flux assay in KISS1R-HEK293 cells (AID 1920064; active = well fitted curve in the direction sought with a large enough effect in the repeat runs; an effect the other way counts as inactive or inconclusive). In a few lines: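 Cells plated and incubated 18 h; dye added, 1 h at 37 C; compounds in DMSO pinned in; signal read at 480/540 nm every second for 3 min. Each compound tested at 15 concentrations in triplicate.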
KiSS-1 receptor (Homo sapiens), sequence (Q969F8 whole entry, looked up): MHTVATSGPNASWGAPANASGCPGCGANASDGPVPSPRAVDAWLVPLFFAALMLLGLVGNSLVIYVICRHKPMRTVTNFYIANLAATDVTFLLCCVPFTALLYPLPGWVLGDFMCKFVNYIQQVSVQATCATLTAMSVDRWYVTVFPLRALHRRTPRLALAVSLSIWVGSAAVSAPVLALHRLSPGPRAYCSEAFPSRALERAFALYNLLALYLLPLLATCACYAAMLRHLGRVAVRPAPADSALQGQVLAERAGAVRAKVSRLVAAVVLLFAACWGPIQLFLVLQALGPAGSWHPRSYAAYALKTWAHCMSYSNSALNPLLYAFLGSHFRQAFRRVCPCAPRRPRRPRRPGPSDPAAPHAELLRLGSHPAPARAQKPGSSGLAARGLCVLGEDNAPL

Test [5] is described as follows: G protein-coupled receptor (GPCR) small molecule agonists, calcium flux assay: HEK293 wild type cell line counter screen (AID 1920065). In a few lines: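 Counter-screen of the Tox21 10K library for non-specific calcium release: dye-loaded cells received compounds in DMSO and were monitored by kinetic fluorescence (480/540 nm, 3 min). Fifteen concentrations, run in triplicate.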

Test [6] is described as follows: p53 small molecule agonists, cell-based qHTS assay with human liver microsomes (AID 1963577).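 Also: p53 response element beta-lactamase reporter cells with liver microsomes plus NADPH.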 In a few lines: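 With metabolic activation: human liver microsomes (0.5 mg/mL final) plus NADPH (0.5 mg/mL final) added alongside compounds to p53RE-bla cells; 16 h 37 C exposure; beta-lactamase read by LiveBLAzer fluorescence.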
Test [7] can be described thus: p53 small molecule agonists, cell-based qHTS assay with human liver microsomes: qHTS cell viability counter screen (AID 1963579). Also: nearly all actives have a fitted effect of over 45% in size. In a few lines:
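Metabolic activation used human liver microsomes and NADPH, both 0.5 mg/mL final, over 16 hours at 37 C on p53RE-bla cells (4,000/well). Cytotoxicity measured by CellTiter-Glo luminescence, 30 min at room temperature.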

Test [8] can be described thus: p53 small molecule agonists, cell-based qHTS assay with rat liver microsomes: qHTS cell viability counter screen (AID 1963580). Also: nearly all actives have a fitted effect of over 45% in size. Also: potency is read from the fitted curve at half-maximal effect. In a few lines: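 p53RE-bla HCT-116 cells (4,000/well) rested 5 h at 37 C, then given Tox21 compounds in DMSO with rat liver microsomes (0.5 mg/mL final) plus NADPH (0.5 mg/mL final) for 16 h at 37 C. Viability read by CellTiter-Glo luminescence after 30 min at room temperature.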

The nature of test [9]: p53 small molecule agonists, cell-based qHTS assay: qHTS cell viability counter screen (AID 1963581). Also: nearly all actives have a fitted effect of over 45% in size. In a few lines: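 Cells: HCT-116 with p53 response element-driven beta-lactamase. Treatment: 16 h, 37 C, compounds in DMSO. Read: CellTiter-Glo luminescence after 30 min RT.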
Test [10] can be described thus: p53 small molecule agonists, cell-based qHTS assay (AID 1963582; active = well fitted activation curve with a large enough effect in the signal ratio in the repeat runs, not every such curve was filed as active; the % refers to the signal ratio). In a few lines: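 Quantitative HTS in p53RE-bla cells: after a 5 h settling period, compounds delivered in DMSO were left on cells for 16 h at 37 C, and reporter induction was measured as fluorescence following 2 h substrate loading.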
The target of test [11] is 5-hydroxytryptamine receptor 2A (Homo sapiens) (UniProt P28223). Description: 5-hydroxytryptamine receptor 2A (HTR2A) small molecule antagonists, cell-based qHTS assay (AID 1963586). Also: nearly all actives have a fitted effect of over 45% in size. In a few lines:
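Antagonist-mode intracellular calcium assay: DOI (4 nM) added after 5 min compound pre-incubation at room temperature to dye-loaded HTR2A-CHO cells. Fluorescence followed for 3 min, sampled every second.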

Test [12] has the same target. Put plainly: 5-hydroxytryptamine receptor 2A (HTR2A) small molecule agonists, cell-based qHTS assay (AID 1963587). Also: nearly all actives have a fitted effect of over 30% in size. In a few lines:
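HTR2A-CHO cells, plated 18 h at 37 C/5% CO2, dye-loaded 1 h at 37 C; compounds in DMSO added by pin tool (agonist mode). Intracellular calcium flux read as kinetic fluorescence on FDSS over 2 min at 1 s intervals.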

The target in test [13] is Muscarinic acetylcholine receptor M1 (Homo sapiens) (UniProt P11229). Put plainly: Cholinergic receptor muscarinic 1 (CHRM1) small molecule antagonists, cell-based qHTS assay (AID 1963588). Also: nearly all actives have a fitted effect of over 40% in size. In a few lines:
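CHRM1-CHO calcium-flux assay, antagonist mode. Cells were seeded 18 h, dye-loaded 1 h at 37 C and given compound for 5 min at RT, then acetylcholine was added at 50nM. FDSS fluorescence was read 3 min; 15 concentrations, three runs.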

For test [14] the target is unchanged. Put plainly: Cholinergic receptor muscarinic 1 (CHRM1) small molecule agonists, cell-based qHTS assay (AID 1963589). Also: nearly all actives have a fitted effect of over 35% in size. In a few lines: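 Agonist-mode qHTS in CHO cells stably carrying human muscarinic M1. Intracellular calcium is tracked by fluorescence every second after compound transfer; each compound runs at 15 concentrations in three independent runs.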

Test [15] can be described thus: cAMP Responsive Elements (CRE) small molecule agonists, cell-based qHTS assay (AID 1963590). In a few lines:
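Agonist mode qHTS in CRE-bla HEK 293T cells: compounds dosed from DMSO for 3 h at 37 C/5% CO2, followed by LiveBLAzer B/G FRET substrate for 2 h at room temperature.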

The nature of test [16]: cAMP Responsive Elements (CRE) small molecule antagonists, cell-based qHTS assay (AID 1963591; active = well fitted inhibition curve with a large enough effect in the signal ratio in the repeat runs, not every such curve was filed as active; the % refers to the signal ratio). In a few lines:
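Antagonist mode: test compounds are co-incubated with the adenylyl cyclase activator NKH477 (0.25 uM final) on CRE-bla HEK293T cells for 3 h at 37 °C, followed by LiveBLAzer substrate loading.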

Test [17] has as its target Beta-2 adrenergic receptor (Homo sapiens) (UniProt P07550). Description: Adrenergic beta2 receptor (ADRB2) small molecule antagonists, cell-based qHTS assay (AID 1963592). Also: nearly all actives have a fitted effect of over 50% in size. Also: potency is read from the fitted curve at half-maximal effect. In a few lines:
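Cells (CHO, stable ADRB2 overexpression) incubated 18-20hr at 37C; compounds added from DMSO; agonist mix (1nM isoproterenol, 100uM IBMX, 25uM Ro-20-1724) added; 0.5hr RT; d2-cAMP and anti-cAMP-cryptate added; 1hr RT; 665/615 nm read.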

Test [18] concerns the target D(2) dopamine receptor (Homo sapiens) (UniProt P14416). Description: Dopamine D2 receptor (DRD2) small molecule antagonists, cell-based qHTS assay (AID 1963595; active = well fitted inhibition curve with a large enough effect in the signal ratio in the repeat runs, with a control signal flat; the % refers to the signal ratio). In a few lines: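 DRD2-HEK293; 0.1 mM Ro20-1724; cpd 10 min RT; NKH477 200 nM + quinpirole 12 nM, 30 min RT; HTRF cAMP (cAMP-d2/anti-cAMP cryptate), 665/620 nm ratio after 1 h.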
Test [19] has as its target Beta-2 adrenergic receptor (Homo sapiens) (UniProt P07550). Put plainly: Adrenergic beta2 receptor (ADRB2) small molecule agonists, cell-based qHTS assay (AID 1963593).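 Also: CHO cells stably overexpressing human ADRB2.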 In a few lines: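 CHO cells stably over-expressing ADRB2 were plated overnight at 37C, then dosed with compounds plus a stimulation mix containing 100uM IBMX and 25uM Ro-20-1724 for 0.5hr at room temperature. cAMP was measured by HTRF competition, 1hr.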

Test [20] addresses D(2) dopamine receptor (Homo sapiens) (UniProt P14416). Description: Dopamine D2 receptor (DRD2) small molecule agonists, cell-based qHTS assay (AID 1963594). Also: nearly all actives have a fitted effect of over 35% in size. In a few lines: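 HEK293 cells stably expressing DRD2 were cultured 24 h at 37 C, then given Ro20-1724 (0.1 mM final) and compounds for 10 min at room temperature. NKH477 (200nM) was then added for 30 min. cAMP was read by HTRF.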

SMILES strings stand for the structures. “And” between values parts separate entries of the source, which are not always exact repeats. Equal entries are not always repeated. Inconclusive results are not listed. The source holds several records for some structures; these can differ, active in one and inactive in another. The source made the active and inactive calls. Unless noted, calls follow the shape of the full dose curve.

Gonadotropin-releasing hormone receptor (Homo sapiens), sequence (P30968 whole entry, looked up): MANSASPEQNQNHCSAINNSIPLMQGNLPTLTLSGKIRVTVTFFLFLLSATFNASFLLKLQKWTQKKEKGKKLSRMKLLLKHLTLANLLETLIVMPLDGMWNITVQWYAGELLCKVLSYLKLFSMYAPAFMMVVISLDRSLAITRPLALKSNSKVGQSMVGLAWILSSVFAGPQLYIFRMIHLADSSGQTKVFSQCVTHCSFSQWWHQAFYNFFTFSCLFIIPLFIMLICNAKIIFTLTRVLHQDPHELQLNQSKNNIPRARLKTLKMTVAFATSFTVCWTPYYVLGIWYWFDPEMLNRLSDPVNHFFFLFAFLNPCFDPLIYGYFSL
Beta-2 adrenergic receptor (Homo sapiens), sequence (P07550 whole entry, looked up): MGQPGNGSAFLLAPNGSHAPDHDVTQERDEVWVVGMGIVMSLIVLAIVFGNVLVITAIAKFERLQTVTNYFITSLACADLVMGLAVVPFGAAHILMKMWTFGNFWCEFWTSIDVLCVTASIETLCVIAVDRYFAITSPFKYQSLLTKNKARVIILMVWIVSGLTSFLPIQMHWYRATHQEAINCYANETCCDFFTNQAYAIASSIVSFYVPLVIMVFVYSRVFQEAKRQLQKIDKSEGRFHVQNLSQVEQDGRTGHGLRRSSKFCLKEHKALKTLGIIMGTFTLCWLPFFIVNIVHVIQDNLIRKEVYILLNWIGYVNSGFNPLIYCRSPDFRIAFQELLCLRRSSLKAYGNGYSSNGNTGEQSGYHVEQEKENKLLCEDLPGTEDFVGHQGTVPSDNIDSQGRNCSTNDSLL
D(2) dopamine receptor (Homo sapiens), sequence (P14416 whole entry, looked up): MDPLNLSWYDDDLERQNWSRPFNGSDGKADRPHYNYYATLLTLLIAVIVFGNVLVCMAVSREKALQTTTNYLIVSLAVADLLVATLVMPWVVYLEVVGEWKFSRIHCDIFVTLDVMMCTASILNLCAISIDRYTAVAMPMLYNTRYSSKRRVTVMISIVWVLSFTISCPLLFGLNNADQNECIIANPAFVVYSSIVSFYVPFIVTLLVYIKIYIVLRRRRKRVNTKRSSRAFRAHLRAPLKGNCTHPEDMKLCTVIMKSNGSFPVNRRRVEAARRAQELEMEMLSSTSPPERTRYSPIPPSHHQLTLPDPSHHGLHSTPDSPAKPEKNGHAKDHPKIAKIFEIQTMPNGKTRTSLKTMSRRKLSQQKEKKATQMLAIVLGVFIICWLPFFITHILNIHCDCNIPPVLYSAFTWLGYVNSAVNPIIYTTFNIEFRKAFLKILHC
Muscarinic acetylcholine receptor M1 (Homo sapiens), sequence (P11229 whole entry, looked up): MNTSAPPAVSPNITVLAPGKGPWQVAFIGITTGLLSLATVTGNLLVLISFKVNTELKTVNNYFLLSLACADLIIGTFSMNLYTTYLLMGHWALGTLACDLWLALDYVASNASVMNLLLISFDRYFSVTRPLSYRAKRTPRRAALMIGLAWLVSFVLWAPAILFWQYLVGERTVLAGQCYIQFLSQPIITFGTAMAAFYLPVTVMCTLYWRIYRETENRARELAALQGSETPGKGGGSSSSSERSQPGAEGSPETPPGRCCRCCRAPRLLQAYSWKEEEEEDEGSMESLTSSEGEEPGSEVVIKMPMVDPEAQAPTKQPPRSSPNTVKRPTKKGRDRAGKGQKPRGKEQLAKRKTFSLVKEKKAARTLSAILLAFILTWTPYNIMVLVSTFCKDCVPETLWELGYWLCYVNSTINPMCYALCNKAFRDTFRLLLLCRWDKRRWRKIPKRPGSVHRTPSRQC
5-hydroxytryptamine receptor 2A (Homo sapiens), sequence (P28223 whole entry, looked up): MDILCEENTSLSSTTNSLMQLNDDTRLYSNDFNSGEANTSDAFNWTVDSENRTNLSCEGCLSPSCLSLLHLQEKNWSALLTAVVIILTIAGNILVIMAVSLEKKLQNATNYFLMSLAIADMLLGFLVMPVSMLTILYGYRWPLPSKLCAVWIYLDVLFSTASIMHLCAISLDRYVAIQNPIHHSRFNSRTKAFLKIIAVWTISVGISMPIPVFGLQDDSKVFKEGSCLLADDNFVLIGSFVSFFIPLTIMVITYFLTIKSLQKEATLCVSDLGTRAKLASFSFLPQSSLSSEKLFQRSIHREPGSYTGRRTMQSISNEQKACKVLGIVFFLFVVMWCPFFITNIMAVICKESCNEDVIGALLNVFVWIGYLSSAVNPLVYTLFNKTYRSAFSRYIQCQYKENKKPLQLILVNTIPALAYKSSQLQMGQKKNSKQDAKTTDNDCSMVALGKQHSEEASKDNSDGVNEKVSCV

In the case of `O=C(O)CC(C(=O)O)C(CC(=O)O)C(=O)O` (stereo unspecified), the Potency entry in test [1], in test [2], in [3], in [4], in [5] and in test [6] was “inactive” in each case. In addition, the Potency result in test [7], in test [8], in [9], in [10], in [11] and in [12] was “inactive” each time. For the same compound, the Potency entry in test [13], in [14], in test [15], in [16], in test [17] and in test [18] was “inactive” throughout.
In the case of `CC(=O)Oc1c(C)c(C)c2c(c1C)CC[C@@](C)(CCC[C@H](C)CCC[C@H](C)CCCC(C)C)O2`, the Potency entry in [1], in test [2], in test [3], in test [4], in [5] and in test [6] was “inactive” throughout. The Potency entry in [8], in test [9], in test [10], in test [11], in [12] and in test [13] was “inactive” throughout. The Potency result in [14], in [15], in [16], in test [17], in [19] and in test [18] was “inactive” throughout.
Regarding `CCCCCC/C=C/CCCCCCCC(=O)O`, the Potency entry in test [1], in [2], in test [3], in test [4], in test [5] and in [6] was “inactive” each time. The Potency entry in [8], in test [9], in test [10], in test [11], in [12] and in test [13] was “inactive” in each case. The Potency result in test [14], in [15], in test [17], in test [19] and in test [18] was “inactive” throughout.
As to `C[C@]12CC[C@@H]3c4ccc(O)cc4CC[C@H]3[C@@H]1CC[C@@H]2O`, the Potency entry in [1], in test [2], in [3], in test [4], in [5] and in test [6] was “inactive” in each case. Moreover, the Potency result in test [7], in test [10], in test [16], in [17], in [20] and in test [18] was “inactive” throughout.
As for `Cc1cn([C@H]2C[C@H](N=[N+]=[N-])[C@@H](CO)O2)c(=O)[nH]c1=O`, the Potency entry in test [1], in test [2], in test [3], in test [4], in [5] and in [6] was “inactive” in each case. The Potency result in test [7], in [9], in test [10], in test [15], in [16] and in test [17] was “inactive” in each case. For the same compound, the Potency result in test [19], in test [20] and in [18] was “inactive” in each case.
Take `Cc1cc(Cc2cc(C)cc(C(C)(C)C)c2O)c(O)c(C(C)(C)C)c1`: the Potency was 13.8 µM (active) and 13.7 µM (active) in [1]; “inactive and 36.3 µM (active)” in test [8]; 34.6 µM (active) and inactive in [17]. The Potency result in test [2], in test [3], in test [4], in [5], in test [6] and in test [9] was “inactive” in each case. Besides, the Potency entry in [11], in test [12], in [13], in [14] and in test [20] was “inactive” throughout.
For the compound `COC(=O)c1ccc(C)cc1`, the Potency result in test [1], in test [2], in test [3], in test [4], in [5] and in test [6] was “inactive” throughout. Besides, the Potency result in [7], in [8], in test [9], in [10], in test [11] and in test [12] was “inactive” in each case. Further, the Potency result in [13], in test [14], in [15], in test [16], in [17] and in test [20] was “inactive” each time. In addition, in test [18], the Potency result was “inactive”.
For `CC(=O)CC(=O)N(C)C`, the Potency entry in test [1], in test [2], in test [3], in test [4], in test [5] and in test [6] was “inactive” throughout. Moreover, the Potency result in test [8], in test [9], in [10], in [12], in test [13] and in test [14] was “inactive” throughout. Further, the Potency entry in [15], in [16], in [17], in test [19], in test [20] and in [18] was “inactive” throughout.
